The whole screen tested about 290,000 compounds, of which about 890 (0.31%) were called active. Rule as the data show it: active = inhibition mostly above about 52% (no sharp cut-off); inactive = mostly below about 76%. Only a selection was taken, and actives are over-represented in it overall.
Test: cell-free HIV fusion peptide-binding blockers – biochemical, uHTS, fluorescence dequenching, primary screen (AID 1986)
Settings: 30 min, stronger effect = higher value
[1] = measured here: repeat confirmation average inhibition, at 18.6 µM

Compound	inhibition (at 20 µM)	inhibition [1]
CCOC(=O)c1c(/N=C/C2=C(O)CCCC2=O)sc2c1CCCC2	-0.2% (inactive)	–
Cc1nnc(SCC(=O)N2CCN(c3ccccc3)CC2)n(N)c1=O	0.4% (inactive)	–
CC1=C(C(=O)Nc2ccc(C(=O)NC(C)c3ccccc3)cc2)SCCO1 (stereo not given)	2.3% (inactive)	–
COc1ccc2c(c1OC)C[N+]1([O-])CCc3cc4c(cc3C1C2)OCO4 (stereo not given)	-1.5% (inactive)	–
O=C(O)Cc1cc(I)c(Oc2ccc(O)c(I)c2)c(I)c1	68.9% (inactive)	33.9%
COc1ccc(-c2cc(C(F)(F)F)c(C#N)c(SCC(=O)O)n2)cc1	2.9% (inactive)	–
O=C(Nc1c2c(nn1-c1ccc([N+](=O)[O-])cc1)CS(=O)(=O)C2)C1CC1	0.9% (inactive)	–
CCN1C(=O)/C(=C\c2ccc(-c3cccc(C(=O)OC)c3)o2)SC1=Nc1ccc(C(=O)O)cc1	51.6% (inactive)	8.6%
C(=C\c1ccccc1)/CNn1cnnc1	-2.1% (inactive)	–
CC(C)c1ccc(NC(=O)CCNS(=O)(=O)c2ccc3[nH]c(=O)oc3c2)cc1	2.1% (inactive)	–
COCCCn1c(=O)/c(=C\c2cccc(OC)c2OC)s/c1=C(/C#N)C(=O)Nc1ccc(C(=O)O)cc1	54.1% (inactive)	33.7%
CC(=O)Nc1c(-c2cc(=O)oc3cc(C)ccc23)oc2ccccc12	-0.7% (inactive)	–
COc1ccc(CC(=O)N(C)CC(=O)Nc2ccccc2SC)cc1	3.4% (inactive)	–
CCn1c(SCC(=O)NC(C)C)nnc1-c1cccs1	-1.3% (inactive)	–
CC(CNC(=O)CCS(=O)(=O)c1cc2c(cc1Cl)NC(=O)CO2)c1ccccc1 (stereo not given)	-0.3% (inactive)	–
CC(C)NC(=O)/C(C#N)=C\c1ccc(N(C)C)c(Br)c1	0.3% (inactive)	–
COc1ccc(OC)c(/C=C2\N=C(c3ccccc3)OC2=O)c1	60.8% (active)	–
CC(C)=C1C(=O)NN(c2cccc(Cl)c2)C1=O	60% (inactive)	0.7%
COc1ccc(-c2nn(-c3ccccc3)cc2/C=C2/SC(=S)N(CCC(=O)O)C2=O)cc1	-0.4% (inactive)	–
COc1ccc(Nc2nc3ccccc3nc2NS(=O)(=O)c2cccs2)cc1	45.5% (inactive)	–
Nc1nnc(CC(=O)N/N=C/c2cc([N+](=O)[O-])cc(Br)c2O)s1	61.2% (active)	–
Cc1sc2nc3c(SC(C)C(=O)O)cc(C(=O)c4ccccc4O)cn3c(=O)c2c1C (stereo not given)	20.4% (inactive)	–

Compound	inhibition (at 20 µM)	inhibition [1]
O=C(O)c1cccc(-c2ccc(/C=c3/sc4nc5ccccc5n4c3=O)o2)c1	78% (active)	–
COc1ccc(S(=O)(=O)N(CCCN2CCOCC2)Cc2cccc(OC)c2OC)cc1	-0.2% (inactive)	–
Cc1cc(C)c(NC(=O)CCCSc2nnc(N)s2)c(C)c1	-0.5% (inactive)	–
N#CCCN(/N=C/c1cccnc1)C1=NS(=O)(=O)c2ccccc21	-1.4% (inactive)	–
O=[N+]([O-])c1ccc2c(c1)oc1ccccc12	-0.8% (inactive)	–
Oc1ccc2ccccc2c1C=Nc1ccccc1Br	0.3% (inactive)	–
O=C(Cc1cccs1)N/N=C/c1ccco1	5% (inactive)	–
O=C(Nc1ccncc1)Nc1ccc(F)c(Cl)c1	0.5% (inactive)	–
CCOc1cc(/C=C2\SC(=Nc3ccc(F)cc3)N(c3ccc(F)cc3)C2=O)ccc1OCC(=O)O	41.5% (inactive)	–
O=C(CN1C(=O)/C(=C\c2cccs2)SC1=S)Nc1cccc(C(=O)O)c1	32.4% (inactive)	–
CCc1nnc(NS(=O)(=O)c2ccc(NC(=S)NC(=O)/C=C/c3ccc(OC)cc3)cc2)s1	34.6% (inactive)	–
COc1cc(/C=C2/C(=N)N3C(=NC2=O)SN=C3S(C)(=O)=O)ccc1OC(=O)c1ccco1	58.3% (inactive)	49.7%
COc1cc(C(=O)Oc2cc(C)[nH]c(=O)c2[N+](=O)[O-])cc(OC)c1OC	0.4% (inactive)	–
COc1ccc(/C=N/Nc2nc3ccccc3s2)cc1O	-3.2% (inactive)	–
Clc1ccc2nc3c4ccccc4cnn3c2c1	0% (inactive)	–
CCCC1Nc2ccc(C(=O)O)cc2C2C=CCC12 (stereo not given)	49.7% (inactive)	–
Cn1cccc1/C=C1\SC(=S)N(NC(=O)c2cccc(Cl)c2)C1=O	25.6% (inactive)	–
Cn1c(=O)c2[nH]c(Nc3ccccc3)nc2n(C)c1=O	-0.7% (inactive)	–
Oc1c(C=Nc2cccnc2)sc2ccccc12	1.4% (inactive)	–
CCOC(=O)C1=NOC(CNC(=O)c2c(-c3ccccc3Cl)noc2C)C1 (stereo not given)	0.6% (inactive)	–
COc1cccc(/C=C2\Oc3cc(OCC(=O)N4Cc5ccccc5C[C@H]4C(=O)O)ccc3C2=O)c1	64.4% (inactive)	40.9%
O=C(N=c1ccn(-c2nc3ccccc3nc2NS(=O)(=O)c2ccc(Cl)cc2)cc1)c1cccs1	19.3% (inactive)	–

Compound	inhibition (at 20 µM)	inhibition [1]
O=C1Nc2ccccc2OC1CC(=O)N1CCCC1 (stereo not given)	-2.7% (inactive)	–
CCOC(=O)c1ccc2c(c1)C1C=CCC1C(C(=O)OCC)N2 (stereo not given)	19.8% (inactive)	–
CCN1/C(=C\C=C(C(C)=O)C(C)=O)Sc2ccccc21	148% (inactive)	–
COC(=O)c1cnn(-c2ccc(F)cc2F)c1/C=N/NC(N)=S	-1.1% (inactive)	–
CC(=O)c1ccc(-n2nnnc2SCC(=O)Nc2sc(C)c(C)c2C#N)cc1	6.6% (inactive)	–
Cc1onc(-c2ccccc2)c1-c1csc(N/N=C/c2ccccc2)n1	-1.5% (inactive)	–
Clc1ccc(Cn2c(/C=C/c3ccco3)nc3ccccc32)cc1	58.4% (active)	–
c1ccc2sc(NC3=NCN(CC4CCCO4)CN3)nc2c1 (stereo not given)	1.1% (inactive)	–
COc1cc(CNc2ccc(S(N)(=O)=O)cc2)ccc1OCC(=O)NC1CCCCC1	-1% (inactive)	–
N=C1S/C(=C\c2ccc(-c3cccc(Cl)c3)o2)C(=O)N1c1nccs1	68.1% (inactive)	15.5%
Cc1ccc(-c2nn(-c3ccccc3)cc2/C=C2\SC(=S)N(CCCCCC(=O)O)C2=O)o1	82% (active)	–
O=C(O)c1cc(-c2ccc(/C=C3\NC(=O)N(c4ccccc4)C3=O)o2)ccc1Cl	32.2% (inactive)	–
Cn1c(=O)c2cc(S(=O)(=O)NCCC(=O)NC3CCCCCCC3)ccc2n(C)c1=O	70.9% (active)	–
O=C1NC(=Nc2ccc(O)cc2)S/C1=C/c1ccco1	17.3% (inactive)	–
O=S(=O)(O)c1cccc(N=Nc2c(O)ccc3ccccc23)c1	10.9% (inactive)	–
CN1CC=C2C(C#N)=C(N)C(C#N)(C#N)[C@H](c3cccs3)[C@H]2C1	25.9% (inactive)	–
Cc1ccc(CN(C(=O)Cn2nnc3ccccc32)C(C(=O)NCc2ccco2)c2ccc(C)o2)cc1 (stereo not given)	0.4% (inactive)	–
CCOC(Cn1c(SCc2cc(C(C)=O)ccc2OC)nc2ccccc2c1=O)OCC	3.3% (inactive)	–
COc1cccc(CC(=O)NC2CCCN(Cc3ccc(Cl)cc3)C2)c1 (stereo not given)	-1% (inactive)	–
CSc1nnc(-c2ccccc2N=Cc2c(C)[nH]n(-c3ccccc3)c2=O)c(=O)[nH]1	6% (inactive)	–
O=C1N/C(=N\S(=O)(=O)Cc2ccccc2)S/C1=C/c1cccc([N+](=O)[O-])c1	30.7% (inactive)	–
COCCn1c(SCc2cc(C(C)=O)ccc2OC)nc2cc(Cl)ccc2c1=O	-2.4% (inactive)	–

Compound	inhibition (at 20 µM)	inhibition [1]
O=C1NN(c2ccccc2)C(=O)/C1=C/c1ccc(-c2ccc(Cl)c(C(=O)O)c2)o1	34.7% (inactive)	–
CCOC(=O)C1CCN(C(=O)Nc2ccc3nc(-c4ccco4)c(-c4ccco4)nc3c2)CC1	68.6% (active)	–
O=C(CCCN1C(=O)/C(=C/c2ccco2)SC1=S)Nc1cccc(C(=O)O)c1	59.9% (inactive)	12.3%
O=C(N/N=C/c1ccc(-c2ccc(Cl)c(C(=O)O)c2)o1)c1cc2c(ccc3ccccc32)o1	50.3% (active)	–
CCCOc1ccc2c(CC)cc(=O)oc2c1C	-0.2% (inactive)	–
O=c1c2c([nH]n1-c1ccccc1)CCSC2	3.5% (inactive)	–
CCOC(=O)C1=C(O)/C(=C/c2ccc(-c3ccccc3C(=O)O)o2)SC1=Nc1ccc(OC)cc1	51.8% (active)	–
COc1cccc2c1C(=O)C=C(C)C2=O	2.7% (inactive)	–
Cc1cc2nc(-c3ccc(SCc4ccc(C(=O)O)cc4)nc3)[nH]c2cc1C	56.9% (active)	–
O=C(O)CCCNc1cc(N2CCN(C(=O)c3ccco3)CC2)c2noc3c2c1C(=O)c1ccccc1-3	70% (active)	–
COC(=O)c1ccc(C(=S)NCC2(N(C)C)CCCCC2)cc1	-0.5% (inactive)	–
O=C(Nc1cc(S(=O)(=O)N2CCCCC2)ccc1O)c1ccccc1NS(=O)(=O)c1ccc(F)c(F)c1	62.7% (active)	–
O=C(Nc1nccs1)c1cc(S(=O)(=O)N2CCCCC2)ccc1Cl	-1.5% (inactive)	–
Cc1cccc2c(N=O)c(O)[nH]c12	17.9% (inactive)	–
Cc1ccc(N2CC(C(=O)Nc3nnc(SCC(=O)NCC4CCCO4)s3)CC2=O)cc1 (stereo not given)	0.9% (inactive)	–
COc1ccc(C(C)=O)cc1CSc1nc2cc(C(=O)O)ccc2c(=O)n1Cc1ccccc1	62.4% (active)	–
NC(=O)C1CCN(C(=O)CN2CCc3ccccc32)CC1	-0.5% (inactive)	–
COc1cccc(-c2noc(CCCC(=O)Nc3ccc(C(N)=O)cc3)n2)c1	0.5% (inactive)	–
COc1ccc(NCC(=O)N/N=C(\C)c2cc3ccccc3o2)cc1	-3.3% (inactive)	–
Cc1ccc(S(=O)(=O)/N=C2/NC(=O)/C(=C\c3ccco3)S2)cc1	-3.4% (inactive)	–
CCOC(=O)C1=C(C)NC(=O)NC1c1ccc(OCC(=O)OC)c(OC)c1 (stereo not given)	-0.4% (inactive)	–

— PubChem BioAssay AID1986 (Sanford-Burnham Center for Chemical Genomics, 2009)
